Unmarked numbers belong to inactive results. Inconclusive results are not listed. Calls of active or inactive are those of the source. Unless noted, the call rests on the fitted dose curve; in most records, active means well fitted curve in the direction sought with a large enough effect in the repeat runs; inconclusive means weak or mixed curves; inactive means no such curve, though single readings can be large; an effect the other way counts as inactive or inconclusive.

A short description of experiment [1]: qHTS assay to identify small molecule agonists of the TGF-beta/Smad signaling pathway - cell viability counter screen (AID 1346829). Further: top concentration of the series differs between compounds; nearly all actives have a fitted effect of over 45% in size. Put shortly:
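In parallel with the Smad reporter read, viability of HEK 293T cells stably carrying SBE-bla is quantified by ATP luminescence following 5 hr compound treatment.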

Experiment [2] is described as follows: qHTS assay to identify small molecule agonists of the TGF-beta/Smad signaling pathway (AID 1346859; active means well fitted activation curve with a large enough effect in the signal ratio in the repeat runs, not every such curve was filed as active; the % refers to the signal ratio; further: series mostly up to about 77 µM). In short, it runs like this:
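Stable Smad binding element-beta-lactamase HEK 293T cells; 5 hr compound exposure at 37 C under 5% CO2; 2 hr room-temperature substrate step; fluorescence excited at 405 nm, collected at 460 nm and 530 nm.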

Experiment [3] in a line: Human pregnane X receptor (PXR) small molecule agonists, qHTS cell viability counter screen (AID 1346977). Further: nearly all actives have a fitted effect of over 50% in size. In short, it runs like this:
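Readout is CellTiter-Fluor fluorescence from PXR-Luc HepG2 cells. Plated cells rested 5hr, then were treated with compounds for 24hr at 37C and 5% CO2, with reagent present during the last hour.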

Experiment [4] can be described thus: Caspase-3/7 induction in HepG2 cells by small molecules, qHTS assay (AID 1346978). Further: nearly all actives have a fitted effect of over 15% in size. Put shortly: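 Wild-type HepG2 cells, 2,000/well, settled 5 hr at 37 C and 5% CO2, then compound-treated for 17 hr; caspase-3/7 activity read by luminescent Caspase-Glo 3/7 after 30 min at room temperature.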
A short description of experiment [5]: Caspase-3/7 induction in CHO-K1 cells by small molecules, qHTS cell viability counter screen (AID 1346979). Further: nearly all actives have a fitted effect of over 35% in size. Put shortly: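 To flag cytotoxic compounds, treated CHO-K1 wild-type cells were given CellTiter-Fluor at 16hr and read fluorescently after 1hr at 37C; the caspase-3/7 luminescence was measured in these same wells.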
A short description of experiment [6]: Caspase-3/7 induction in CHO-K1 cells by small molecules, qHTS assay (AID 1346980). Further: nearly all actives have a fitted effect of over 15% in size. In short, it runs like this: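 Wild-type CHO-K1 cells exposed to compounds for 17hr at 37 C, 5% CO2. Caspase-3/7 activity then measured by Caspase-Glo 3/7 luminescence after 30min at room temperature.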
For experiment [7], the target named is Nuclear receptor subfamily 1 group I member 2 (Homo sapiens) (UniProt O75469). The experiment in a line: Human pregnane X receptor (PXR) small molecule agonists, qHTS assay (AID 1346982). Further: nearly all actives have a fitted effect of over 35% in size. Put shortly:
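Agonist mode qHTS: PXR-Luc HepG2 cells plated 5 hr before DMSO-dissolved compounds were pinned in, cultured 24 hr at 37 C, 5% CO2; ONE-Glo luminescence readout.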

Experiment [8] deals with Cytochrome P450 2D6 (Homo sapiens) (UniProt P10635). Nature of the experiment: Cytochrome P450 Family 2 Subfamily D Member 6 (CYP2D6) small molecule antagonists: luciferase reporter qHTS assay (AID 1671196). Further: series mostly up to about 120 µM; nearly all actives have a fitted effect of over 50% in size. Put shortly:
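P450-Glo format: CYP2D6 converts a proluciferin substrate to luciferin in an NADPH-driven reaction lasting 1 h at room temperature. Light output, proportional to CYP2D6 activity, reflects interference by test chemicals.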

For experiment [9], the target named is Cytochrome P450 2C9 (Homo sapiens) (UniProt P11712). The experiment in a line: Cytochrome P450 Family 2 Subfamily C Member 9 (CYP2C9) small molecule antagonists: luciferase reporter qHTS assay (AID 1671198). Further: series mostly up to about 120 µM; nearly all actives have a fitted effect of over 50% in size. In short, it runs like this: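 P450-Glo proluciferin substrate with CYP2C9 enzyme; 10 min RT preincubation, then NADPH regeneration 1 h at 37C; luciferin detection reagent 20 min RT, luminescence in relative luminescence units.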
Cytochrome P450 2C9 (Homo sapiens), sequence (P11712 whole entry, looked up): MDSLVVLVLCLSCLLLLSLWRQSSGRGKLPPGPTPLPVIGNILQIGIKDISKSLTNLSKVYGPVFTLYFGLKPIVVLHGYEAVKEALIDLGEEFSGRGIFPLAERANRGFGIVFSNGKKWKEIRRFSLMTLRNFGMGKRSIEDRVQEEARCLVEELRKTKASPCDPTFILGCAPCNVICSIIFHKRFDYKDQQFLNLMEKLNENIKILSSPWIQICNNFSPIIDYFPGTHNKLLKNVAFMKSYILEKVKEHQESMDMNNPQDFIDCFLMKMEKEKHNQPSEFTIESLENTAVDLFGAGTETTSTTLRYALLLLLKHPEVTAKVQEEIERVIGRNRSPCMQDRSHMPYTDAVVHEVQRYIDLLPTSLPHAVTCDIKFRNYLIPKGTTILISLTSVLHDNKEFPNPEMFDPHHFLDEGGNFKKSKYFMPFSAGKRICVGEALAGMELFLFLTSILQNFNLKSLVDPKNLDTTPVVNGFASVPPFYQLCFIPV

The target in experiment [10] is Cytochrome P450 1A2 (Homo sapiens) (UniProt P05177). Nature of the experiment: Cytochrome P450 Family 1 Subfamily A Member 2 (CYP1A2) small molecule antagonists: luciferase reporter qHTS assay (AID 1671199). Further: nearly all actives have a fitted effect of over 50% in size. Further: potency means the concentration at half of the fitted maximal effect. In short, it runs like this:
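Inhibition of CYP1A2 conversion of proluciferin to luciferin, detected by luminescence. Reaction run 1 h at room temperature with NADPH regeneration after brief compound preincubation.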

For experiment [11], the target named is Voltage-gated inwardly rectifying potassium channel KCNH2 (Homo sapiens) (UniProt Q12809). The experiment in a line: Human Ether-a-go-go-Related Gene (hERG) channel small molecule antagonists: fluorescence cell-based qHTS assay (AID 1671200). In short, it runs like this: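 Measured: Tl+ flux via fluorescence (480/540 nm) in hERG-expressing U2OS cells after 1 h dye loading at room temperature.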
Voltage-gated inwardly rectifying potassium channel KCNH2 (Homo sapiens), sequence (Q12809 whole entry, looked up): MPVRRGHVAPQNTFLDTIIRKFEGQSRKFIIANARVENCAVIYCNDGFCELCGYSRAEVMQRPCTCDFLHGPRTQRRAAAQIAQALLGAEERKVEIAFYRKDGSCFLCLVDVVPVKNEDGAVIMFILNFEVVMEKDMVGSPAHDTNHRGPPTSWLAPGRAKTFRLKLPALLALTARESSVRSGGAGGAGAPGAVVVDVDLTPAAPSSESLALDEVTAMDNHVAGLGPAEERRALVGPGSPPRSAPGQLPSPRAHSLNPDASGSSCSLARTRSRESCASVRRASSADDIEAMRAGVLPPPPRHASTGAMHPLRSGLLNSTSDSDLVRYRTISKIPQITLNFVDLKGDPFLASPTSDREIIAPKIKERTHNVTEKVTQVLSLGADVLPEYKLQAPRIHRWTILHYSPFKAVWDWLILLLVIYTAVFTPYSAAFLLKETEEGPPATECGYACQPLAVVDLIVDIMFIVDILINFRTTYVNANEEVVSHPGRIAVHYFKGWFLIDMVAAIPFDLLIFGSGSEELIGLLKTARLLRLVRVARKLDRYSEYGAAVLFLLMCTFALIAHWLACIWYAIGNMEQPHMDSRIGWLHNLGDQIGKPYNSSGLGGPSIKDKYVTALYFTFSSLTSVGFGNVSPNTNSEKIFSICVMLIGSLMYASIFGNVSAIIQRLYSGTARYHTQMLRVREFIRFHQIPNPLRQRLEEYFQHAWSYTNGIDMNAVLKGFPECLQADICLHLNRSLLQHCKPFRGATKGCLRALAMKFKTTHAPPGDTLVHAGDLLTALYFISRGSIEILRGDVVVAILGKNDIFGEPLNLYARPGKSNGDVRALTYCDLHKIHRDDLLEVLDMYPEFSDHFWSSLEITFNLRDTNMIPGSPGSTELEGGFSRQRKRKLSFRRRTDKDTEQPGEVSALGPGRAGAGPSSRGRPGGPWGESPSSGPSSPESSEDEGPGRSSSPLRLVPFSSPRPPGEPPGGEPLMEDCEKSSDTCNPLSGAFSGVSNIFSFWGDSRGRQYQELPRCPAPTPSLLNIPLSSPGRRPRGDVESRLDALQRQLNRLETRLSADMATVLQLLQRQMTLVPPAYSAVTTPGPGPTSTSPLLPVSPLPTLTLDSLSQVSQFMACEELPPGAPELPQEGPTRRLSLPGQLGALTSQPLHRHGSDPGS

Experiment [12] has as its target Cytochrome P450 3A4 (Homo sapiens) (UniProt P08684). The experiment in a line: Cytochrome P450 Family 3 Subfamily A Member 4 (CYP3A4) small molecule antagonists: luciferase reporter qHTS assay (AID 1671201). Put shortly: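 Setup: enzyme-substrate mix, compound pin transfer, 10 min RT. Reaction: NADPH regeneration solution, 1 h RT. Readout: detection reagent stops turnover, luminescence measured after 20 min, expressed in relative luminescence units.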

A short description of experiment [13]: Caspase-3/7 induction in HepG2 cells by small molecules, qHTS cell viability counter screen (AID 1346981). Further: series mostly up to about 92 µM; nearly all actives have a fitted effect of over 30% in size. Put shortly:
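Steps: seed 2,000 HepG2 cells per well; incubate 5 hr at 37 C; pin-add compounds in DMSO; incubate 16 hr; add CellTiter-Fluor; after 1 hr at 37 C and 5% CO2, read fluorescence.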

The target of experiment [14] is Nuclear receptor subfamily 1 group I member 2 (Rattus norvegicus) (UniProt Q9R1A7). The experiment in a line: Rat pregnane X receptor (rPXR) activation by small molecules, qHTS assay (AID 1346983). Further: nearly all actives have a fitted effect of over 20% in size. As to conditions: rPXR luciferase reporter cells, One-Glo luminescence, 24 h; max activation: stronger effect = higher value. In short, it runs like this:
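Cell-based rPXR activation assay: rPXR cells, 2,000 per well, rested 5hr at 37 C, then exposed to compounds in DMSO for 24 hr at 37 C. Luciferase activity read by One-Glo luminescence after 30 min at room temperature.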

The target of experiment [15] is Nuclear receptor subfamily 1 group I member 2 (Homo sapiens) (UniProt O75469). The experiment in a line: CYP3A4 induction through human pregnane X receptor (PXR) by small molecules, qHTS assay (AID 1346984). Further: nearly all actives have a fitted effect of over 40% in size. In short, it runs like this: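 Steps: seed DPX-2 cells, 5 hr at 37C; pin-transfer compounds; 24 hr at 37C; add Luciferin-IPA (3uM final), 3 hr at 37C; add One-Glo, 30 min RT; read luminescence.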
Nuclear receptor subfamily 1 group I member 2 (Homo sapiens), sequence (O75469 whole entry, looked up): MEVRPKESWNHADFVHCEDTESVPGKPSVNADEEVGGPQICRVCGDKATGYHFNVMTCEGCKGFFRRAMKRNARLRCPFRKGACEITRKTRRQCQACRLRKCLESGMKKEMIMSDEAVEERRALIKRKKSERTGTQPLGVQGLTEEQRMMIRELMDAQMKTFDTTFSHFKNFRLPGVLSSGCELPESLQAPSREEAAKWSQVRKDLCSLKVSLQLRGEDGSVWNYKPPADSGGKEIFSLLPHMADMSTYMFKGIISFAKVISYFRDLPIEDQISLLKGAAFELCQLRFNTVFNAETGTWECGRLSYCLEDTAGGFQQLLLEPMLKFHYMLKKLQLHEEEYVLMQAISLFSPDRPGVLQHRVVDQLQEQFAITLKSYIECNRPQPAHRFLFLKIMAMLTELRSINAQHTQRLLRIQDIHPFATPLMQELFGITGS

The target in experiment [16] is Cytochrome P450 2C19 (Homo sapiens) (UniProt P33261). Nature of the experiment: Cytochrome P450 Family 2 Subfamily C Member 19 (CYP2C19) small molecule antagonists: luciferase reporter qHTS assay (AID 1671197). Further: nearly all actives have a fitted effect of over 65% in size. Further: potency means the concentration at half of the fitted maximal effect. In short, it runs like this:
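Compounds were tested on CYP2C19 activity via proluciferin conversion to luciferin. The 37C, 1 h reaction followed NADPH addition; detection reagent stopped it.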

Experiment [17] addresses Nuclear receptor subfamily 1 group I member 2 (Homo sapiens) (UniProt O75469). Nature of the experiment: Human pregnane X receptor (PXR) activation by small molecules, qHTS assay (AID 1346985). Further: nearly all actives have a fitted effect of over 40% in size. In short, it runs like this: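 DPX-2 cells (HepG2 co-transfected with a PXR response element and a CYP3A4-promoter luciferase construct) were seeded at 2,000 per well, rested 5 hr at 37C, then exposed to DMSO-dissolved compounds for 24 hr. Activation was read as luciferase luminescence.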
On the % scale 0 is the no-effect control and ±100 the full control effect.

Cytochrome P450 3A4 (Homo sapiens), sequence (P08684 whole entry, looked up): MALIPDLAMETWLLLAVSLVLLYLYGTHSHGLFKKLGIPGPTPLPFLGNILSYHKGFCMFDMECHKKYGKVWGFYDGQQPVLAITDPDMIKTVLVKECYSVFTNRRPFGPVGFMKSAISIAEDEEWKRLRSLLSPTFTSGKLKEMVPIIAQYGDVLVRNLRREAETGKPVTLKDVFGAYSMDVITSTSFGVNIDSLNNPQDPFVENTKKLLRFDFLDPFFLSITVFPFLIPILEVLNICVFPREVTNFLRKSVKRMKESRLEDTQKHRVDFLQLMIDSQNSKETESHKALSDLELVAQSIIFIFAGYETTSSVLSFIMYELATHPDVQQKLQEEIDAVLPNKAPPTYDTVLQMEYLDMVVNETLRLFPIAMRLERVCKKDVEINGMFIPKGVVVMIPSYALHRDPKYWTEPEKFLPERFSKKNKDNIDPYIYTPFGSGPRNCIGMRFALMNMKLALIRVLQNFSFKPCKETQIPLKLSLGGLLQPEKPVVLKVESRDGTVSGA
Cytochrome P450 2D6 (Homo sapiens), sequence (P10635 whole entry, looked up): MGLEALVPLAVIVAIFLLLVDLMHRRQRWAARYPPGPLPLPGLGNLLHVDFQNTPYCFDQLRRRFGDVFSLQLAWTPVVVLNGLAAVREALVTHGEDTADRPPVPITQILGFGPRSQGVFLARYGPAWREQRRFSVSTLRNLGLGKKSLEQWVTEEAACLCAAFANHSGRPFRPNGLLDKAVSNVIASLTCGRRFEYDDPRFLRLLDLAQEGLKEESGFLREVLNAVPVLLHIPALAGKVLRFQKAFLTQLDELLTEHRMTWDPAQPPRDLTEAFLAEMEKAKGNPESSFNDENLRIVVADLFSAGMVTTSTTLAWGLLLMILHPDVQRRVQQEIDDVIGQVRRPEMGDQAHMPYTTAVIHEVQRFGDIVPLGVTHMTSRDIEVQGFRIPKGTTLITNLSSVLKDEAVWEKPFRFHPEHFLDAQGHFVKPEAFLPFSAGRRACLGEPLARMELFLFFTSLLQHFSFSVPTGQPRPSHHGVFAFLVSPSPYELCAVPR
Cytochrome P450 1A2 (Homo sapiens), sequence (P05177 whole entry, looked up): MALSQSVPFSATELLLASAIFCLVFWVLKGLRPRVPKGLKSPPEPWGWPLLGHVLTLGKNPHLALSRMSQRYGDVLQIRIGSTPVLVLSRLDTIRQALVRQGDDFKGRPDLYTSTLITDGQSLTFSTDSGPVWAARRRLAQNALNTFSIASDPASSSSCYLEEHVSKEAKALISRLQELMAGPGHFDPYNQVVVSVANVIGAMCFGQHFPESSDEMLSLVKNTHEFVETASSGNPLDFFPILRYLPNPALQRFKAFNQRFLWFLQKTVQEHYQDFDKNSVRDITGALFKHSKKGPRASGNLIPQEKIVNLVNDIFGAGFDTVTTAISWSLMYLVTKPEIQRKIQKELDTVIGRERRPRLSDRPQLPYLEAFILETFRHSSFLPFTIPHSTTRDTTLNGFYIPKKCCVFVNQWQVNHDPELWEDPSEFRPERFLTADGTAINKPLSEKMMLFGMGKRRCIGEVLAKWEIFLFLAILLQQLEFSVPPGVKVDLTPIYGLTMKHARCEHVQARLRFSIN
Cytochrome P450 2C19 (Homo sapiens), sequence (P33261 whole entry, looked up): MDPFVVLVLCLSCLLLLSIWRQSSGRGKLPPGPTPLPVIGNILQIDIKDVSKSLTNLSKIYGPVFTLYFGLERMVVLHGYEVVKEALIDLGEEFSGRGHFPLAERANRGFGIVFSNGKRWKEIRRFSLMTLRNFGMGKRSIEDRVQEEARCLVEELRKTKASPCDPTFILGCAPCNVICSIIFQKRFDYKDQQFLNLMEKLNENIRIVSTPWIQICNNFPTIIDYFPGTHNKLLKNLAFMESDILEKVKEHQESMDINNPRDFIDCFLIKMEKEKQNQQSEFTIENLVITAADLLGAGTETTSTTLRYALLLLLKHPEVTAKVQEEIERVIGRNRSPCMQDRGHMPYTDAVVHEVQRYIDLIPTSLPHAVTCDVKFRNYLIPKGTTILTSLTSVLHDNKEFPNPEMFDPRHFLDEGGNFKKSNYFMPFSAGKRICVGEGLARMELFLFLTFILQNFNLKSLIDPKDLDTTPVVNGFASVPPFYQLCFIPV
Nuclear receptor subfamily 1 group I member 2 (Rattus norvegicus), sequence (Q9R1A7 whole entry, looked up): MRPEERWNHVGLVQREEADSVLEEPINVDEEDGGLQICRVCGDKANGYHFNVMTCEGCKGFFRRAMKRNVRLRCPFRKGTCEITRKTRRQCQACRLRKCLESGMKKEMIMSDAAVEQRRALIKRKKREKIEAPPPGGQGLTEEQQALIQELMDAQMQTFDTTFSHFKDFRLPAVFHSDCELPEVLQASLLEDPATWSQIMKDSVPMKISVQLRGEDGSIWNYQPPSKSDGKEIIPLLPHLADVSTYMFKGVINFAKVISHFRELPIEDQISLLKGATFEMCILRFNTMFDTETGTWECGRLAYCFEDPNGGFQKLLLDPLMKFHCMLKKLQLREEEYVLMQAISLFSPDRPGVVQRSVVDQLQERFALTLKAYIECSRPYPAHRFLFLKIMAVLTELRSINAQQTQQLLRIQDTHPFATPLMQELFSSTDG

As to `CCCCCCCCOC(C)=O`, the compound was classed as inactive in experiment [1], in experiment [2], in experiment [4] and in experiment [6]. Besides, the Potency entry in experiment [3], in experiment [5], in experiment [7], in [8], in [9] and in [10] was “inactive” each time. For the same compound, the Potency entry in experiment [11] and in experiment [12] was “inactive” each time.
On to `COCC(=O)Nc1c(I)c(C(=O)NCC(O)CO)c(I)c(C(=O)N(C)CC(O)CO)c1I` (stereo not given), for which the compound was classed as inactive in experiment [1], in experiment [2], in experiment [4], in experiment [6] and in experiment [15]. The Potency result in experiment [3], in experiment [13], in [7], in experiment [16], in experiment [10] and in experiment [11] was “inactive” in each case. Further, the Potency entry in [12] was “inactive”. Besides, the max activation in experiment [14] was -3.61%.
Take `COc1cc2c3cc1Oc1cc(ccc1O)C[C@@H]1c4c(cc(OC)c(O)c4Oc4ccc(cc4)C[C@@H]3N(C)CC2)CC[N+]1(C)C`: the compound was classed as inactive in experiment [1], in experiment [2], in [4] and in experiment [15]. Moreover, the Potency result in experiment [3], in experiment [5], in experiment [13], in experiment [7], in [17] and in experiment [8] was “inactive” in each case. In addition, the Potency entry in [16], in experiment [10], in [11] and in experiment [12] was “inactive” throughout. The max activation in experiment [14] was -3.43%.
For the compound `CC(=O)c1ccc2c(c1)CCCC2`, the outcome in [1], in [2], in [4] and in experiment [6] was inactive. The Potency entry in experiment [3], in experiment [13], in experiment [7], in [8], in [9] and in [11] was “inactive” in each case. The Potency entry in [12] is “inactive”. The Potency in [16] was 79.6 µM (active); in experiment [10] it was 35.6 µM (active).
As for `C=C[Si](C)(C)O[Si](C)(C)C=C`, the compound was called inactive in [1], in experiment [2] and in experiment [4]. For the same compound, the Potency result in [3], in experiment [5], in experiment [13], in [7], in [8] and in experiment [16] was “inactive” in each case. The Potency entry in experiment [9], in experiment [10], in experiment [11] and in experiment [12] was “inactive” in each case.
Consider `CC(C)c1ccccc1O`, for which the result in [1], in [2], in [4] and in experiment [6] was inactive. Also, the Potency entry in [3], in [5], in [7], in experiment [8], in experiment [16] and in experiment [11] was “inactive” throughout. Moreover, the Potency entry in experiment [12] is “inactive”.
As for `Cc1cc(C)cc([N+](=O)[O-])c1`, the result in experiment [1], in [2] and in experiment [4] was inactive. Further, the Potency result in experiment [3], in experiment [5], in [7], in experiment [8], in [16] and in [10] was “inactive” throughout. For the same compound, the Potency result in experiment [11] and in [12] was “inactive” throughout.
On to `CCCCOC(=O)C(C)OC(=O)CCC` (stereo not given), for which the compound was classed as inactive in experiment [1], in [2], in experiment [4] and in [6]. Also, the Potency entry in experiment [3], in [7], in experiment [8], in experiment [16], in experiment [9] and in experiment [10] was “inactive” each time. In addition, the Potency entry in experiment [11] and in [12] was “inactive” each time.

(Values after PubChem BioAssay (Tox21).)
